Source: ChEMBL document CHEMBL1961873, “Compounds: GSK PKIS; Assays: Nanosyn kinase panel” (2012)

Legend:
[1] = biological target: Calcium/calmodulin-dependent protein kinase type II subunit alpha (Homo sapiens) (UniProt Q9UQM7); details: at 1 µM;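 note: reported value is a mean percent inhibition of CAMK2A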
[2] = biological target: Calcium/calmodulin-dependent protein kinase type II subunit delta (Homo sapiens) (UniProt Q13557); details: at 0.1 µM
[3] = biological target: Calcium/calmodulin-dependent protein kinase type II subunit delta (Homo sapiens) (UniProt Q13557); details: at 1 µM
[4] = biological target: T1, Calcium/calmodulin-dependent protein kinase type IV (Homo sapiens) (UniProt Q16566); details: at 0.1 µM
T1 sequence (whole entry): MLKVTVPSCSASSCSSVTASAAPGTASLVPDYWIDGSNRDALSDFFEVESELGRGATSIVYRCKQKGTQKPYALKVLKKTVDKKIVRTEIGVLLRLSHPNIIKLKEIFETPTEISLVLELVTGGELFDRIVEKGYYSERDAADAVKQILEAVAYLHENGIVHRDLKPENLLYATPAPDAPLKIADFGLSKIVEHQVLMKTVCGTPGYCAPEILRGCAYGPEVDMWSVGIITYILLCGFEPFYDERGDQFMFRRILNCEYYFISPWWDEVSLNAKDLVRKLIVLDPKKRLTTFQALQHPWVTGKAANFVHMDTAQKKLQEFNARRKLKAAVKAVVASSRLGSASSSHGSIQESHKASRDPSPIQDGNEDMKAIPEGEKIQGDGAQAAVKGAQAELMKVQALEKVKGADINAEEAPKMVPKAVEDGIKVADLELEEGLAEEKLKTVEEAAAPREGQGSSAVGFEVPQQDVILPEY

[5] = biological target: T1, Calcium/calmodulin-dependent protein kinase type IV (Homo sapiens); details: at 1 µM
[6] = biological target: T2, Serine/threonine-protein kinase Chk1 (Homo sapiens) (UniProt O14757); details: at 0.1 µM
T2 sequence (whole entry): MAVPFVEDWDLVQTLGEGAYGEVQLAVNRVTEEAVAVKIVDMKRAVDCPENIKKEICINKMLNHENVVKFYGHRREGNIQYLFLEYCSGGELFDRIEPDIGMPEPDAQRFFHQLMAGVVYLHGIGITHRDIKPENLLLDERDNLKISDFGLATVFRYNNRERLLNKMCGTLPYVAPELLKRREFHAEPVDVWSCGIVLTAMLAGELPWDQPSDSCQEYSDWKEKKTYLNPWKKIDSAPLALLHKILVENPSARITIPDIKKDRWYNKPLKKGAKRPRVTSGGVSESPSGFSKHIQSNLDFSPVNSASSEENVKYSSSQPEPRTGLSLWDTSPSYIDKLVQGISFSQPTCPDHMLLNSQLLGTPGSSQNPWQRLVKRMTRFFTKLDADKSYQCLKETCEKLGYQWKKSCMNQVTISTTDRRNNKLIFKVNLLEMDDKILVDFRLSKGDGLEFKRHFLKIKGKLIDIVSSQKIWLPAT

[7] = biological target: T2, Serine/threonine-protein kinase Chk1 (Homo sapiens); details: at 1 µM
[8] = biological target: Serine/threonine-protein kinase Chk2 (Homo sapiens) (UniProt O96017); details: at 0.1 µM
[9] = biological target: Serine/threonine-protein kinase Chk2 (Homo sapiens) (UniProt O96017); details: at 1 µM
[10] = biological target: Death-associated protein kinase 1 (Homo sapiens) (UniProt P53355); details: at 0.1 µM
[11] = biological target: Death-associated protein kinase 1 (Homo sapiens) (UniProt P53355); details: at 1 µM
[12] = biological target: T3, Serine/threonine-protein kinase DCLK2 (Homo sapiens) (UniProt Q8N568); details: at 0.1 µM
T3 sequence (whole entry): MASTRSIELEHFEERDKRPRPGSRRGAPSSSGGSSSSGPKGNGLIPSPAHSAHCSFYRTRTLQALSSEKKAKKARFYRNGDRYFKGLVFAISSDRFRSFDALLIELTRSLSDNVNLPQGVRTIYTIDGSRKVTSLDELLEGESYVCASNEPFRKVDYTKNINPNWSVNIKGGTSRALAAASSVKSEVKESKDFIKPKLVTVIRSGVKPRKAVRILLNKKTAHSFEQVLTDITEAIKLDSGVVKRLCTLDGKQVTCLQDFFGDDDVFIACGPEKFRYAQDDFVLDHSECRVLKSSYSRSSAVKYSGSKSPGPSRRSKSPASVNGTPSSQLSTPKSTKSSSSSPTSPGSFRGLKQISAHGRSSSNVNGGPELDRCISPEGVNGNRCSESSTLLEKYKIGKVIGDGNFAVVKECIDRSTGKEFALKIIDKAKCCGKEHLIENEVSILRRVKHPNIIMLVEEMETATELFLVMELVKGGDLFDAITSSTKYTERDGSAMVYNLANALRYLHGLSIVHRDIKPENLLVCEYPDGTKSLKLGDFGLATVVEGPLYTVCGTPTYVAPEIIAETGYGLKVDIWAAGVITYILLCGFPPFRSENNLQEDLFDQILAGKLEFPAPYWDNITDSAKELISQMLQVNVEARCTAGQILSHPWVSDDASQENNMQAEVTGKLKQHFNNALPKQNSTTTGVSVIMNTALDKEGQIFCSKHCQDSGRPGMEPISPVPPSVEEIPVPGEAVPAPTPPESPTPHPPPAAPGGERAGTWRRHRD

[13] = biological target: MAP kinase-activated protein kinase 2 (Homo sapiens) (UniProt P49137); details: at 0.1 µM
[14] = biological target: MAP kinase-activated protein kinase 2 (Homo sapiens) (UniProt P49137); details: at 1 µM
[15] = biological target: MAP kinase-activated protein kinase 3 (Homo sapiens) (UniProt Q16644); details: at 0.1 µM
[16] = biological target: MAP kinase-activated protein kinase 3 (Homo sapiens) (UniProt Q16644); details: at 1 µM
[17] = biological target: Serine/threonine-protein kinase MARK1 (Homo sapiens) (UniProt Q9P0L2); details: at 0.1 µM
[18] = biological target: Serine/threonine-protein kinase MARK1 (Homo sapiens) (UniProt Q9P0L2); details: at 1 µM
[19] = biological target: MAP/microtubule affinity-regulating kinase 3 (Homo sapiens) (UniProt P27448); details: at 0.1 µM;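 note: mean percent inhibition of MARK3 kinase activity, measured within the GSK PKIS screening panel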
[20] = biological target: T3, Serine/threonine-protein kinase DCLK2 (Homo sapiens); details: at 1 µM

Sequence of Serine/threonine-protein kinase MARK1 (Homo sapiens) (Q9P0L2 whole entry, looked up): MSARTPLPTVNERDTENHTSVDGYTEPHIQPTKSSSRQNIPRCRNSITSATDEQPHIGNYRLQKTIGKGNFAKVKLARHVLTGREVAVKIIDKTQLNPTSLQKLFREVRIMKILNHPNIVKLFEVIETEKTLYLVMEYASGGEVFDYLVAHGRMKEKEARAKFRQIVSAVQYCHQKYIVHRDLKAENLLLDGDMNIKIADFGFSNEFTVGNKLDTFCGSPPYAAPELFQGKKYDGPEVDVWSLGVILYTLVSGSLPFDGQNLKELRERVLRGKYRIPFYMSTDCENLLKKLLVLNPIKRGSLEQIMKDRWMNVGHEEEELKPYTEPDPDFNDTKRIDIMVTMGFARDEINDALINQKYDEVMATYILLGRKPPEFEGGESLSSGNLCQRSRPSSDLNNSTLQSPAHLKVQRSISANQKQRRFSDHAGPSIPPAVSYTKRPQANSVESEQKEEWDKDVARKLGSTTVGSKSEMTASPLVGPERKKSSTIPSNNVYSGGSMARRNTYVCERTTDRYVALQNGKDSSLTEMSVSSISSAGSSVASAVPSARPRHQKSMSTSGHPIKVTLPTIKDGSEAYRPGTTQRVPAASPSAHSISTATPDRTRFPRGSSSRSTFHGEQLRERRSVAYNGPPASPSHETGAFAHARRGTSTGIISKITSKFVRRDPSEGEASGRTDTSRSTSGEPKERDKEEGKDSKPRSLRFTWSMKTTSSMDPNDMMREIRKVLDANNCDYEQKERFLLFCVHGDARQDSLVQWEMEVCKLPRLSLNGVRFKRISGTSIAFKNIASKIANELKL
Sequence of Calcium/calmodulin-dependent protein kinase type II subunit delta (Homo sapiens) (Q13557 whole entry): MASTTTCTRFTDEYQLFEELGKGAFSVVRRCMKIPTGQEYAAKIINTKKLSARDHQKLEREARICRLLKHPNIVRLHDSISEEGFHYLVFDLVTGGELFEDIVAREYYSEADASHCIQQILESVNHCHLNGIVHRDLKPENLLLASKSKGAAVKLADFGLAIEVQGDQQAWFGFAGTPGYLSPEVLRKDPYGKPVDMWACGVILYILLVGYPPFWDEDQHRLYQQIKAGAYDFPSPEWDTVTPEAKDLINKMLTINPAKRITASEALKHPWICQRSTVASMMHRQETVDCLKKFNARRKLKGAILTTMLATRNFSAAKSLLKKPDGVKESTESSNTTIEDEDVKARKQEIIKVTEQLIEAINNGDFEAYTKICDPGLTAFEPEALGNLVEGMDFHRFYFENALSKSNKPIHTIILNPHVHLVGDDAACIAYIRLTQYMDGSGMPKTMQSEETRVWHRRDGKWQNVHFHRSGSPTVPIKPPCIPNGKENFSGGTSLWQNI
Sequence of Calcium/calmodulin-dependent protein kinase type II subunit alpha (Homo sapiens) (Q9UQM7 whole entry): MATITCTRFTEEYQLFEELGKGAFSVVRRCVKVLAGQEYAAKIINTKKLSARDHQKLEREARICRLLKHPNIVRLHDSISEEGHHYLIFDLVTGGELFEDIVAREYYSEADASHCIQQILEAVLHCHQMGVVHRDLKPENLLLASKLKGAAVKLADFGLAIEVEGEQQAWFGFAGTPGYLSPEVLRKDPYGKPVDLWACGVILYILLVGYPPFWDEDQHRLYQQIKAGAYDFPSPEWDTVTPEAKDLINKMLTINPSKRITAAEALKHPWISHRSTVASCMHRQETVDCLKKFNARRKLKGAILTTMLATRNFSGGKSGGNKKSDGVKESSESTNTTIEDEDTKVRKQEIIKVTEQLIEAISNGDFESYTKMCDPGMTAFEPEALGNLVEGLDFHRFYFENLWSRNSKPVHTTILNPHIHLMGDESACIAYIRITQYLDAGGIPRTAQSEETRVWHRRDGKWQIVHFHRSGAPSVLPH
Sequence of MAP kinase-activated protein kinase 2 (Homo sapiens) (P49137 whole entry, looked up): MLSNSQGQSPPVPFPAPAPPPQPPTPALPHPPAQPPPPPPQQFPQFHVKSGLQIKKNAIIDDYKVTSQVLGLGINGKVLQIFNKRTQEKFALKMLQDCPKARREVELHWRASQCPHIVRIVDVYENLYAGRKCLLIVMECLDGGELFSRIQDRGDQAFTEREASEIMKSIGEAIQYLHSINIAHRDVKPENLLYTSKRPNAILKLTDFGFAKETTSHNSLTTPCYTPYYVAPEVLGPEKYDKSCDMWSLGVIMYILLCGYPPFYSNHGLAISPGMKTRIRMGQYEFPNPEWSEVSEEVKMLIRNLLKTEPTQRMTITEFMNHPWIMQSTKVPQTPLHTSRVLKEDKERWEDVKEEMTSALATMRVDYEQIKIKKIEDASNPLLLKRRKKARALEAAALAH
Sequence of Death-associated protein kinase 1 (Homo sapiens) (P53355 whole entry, looked up): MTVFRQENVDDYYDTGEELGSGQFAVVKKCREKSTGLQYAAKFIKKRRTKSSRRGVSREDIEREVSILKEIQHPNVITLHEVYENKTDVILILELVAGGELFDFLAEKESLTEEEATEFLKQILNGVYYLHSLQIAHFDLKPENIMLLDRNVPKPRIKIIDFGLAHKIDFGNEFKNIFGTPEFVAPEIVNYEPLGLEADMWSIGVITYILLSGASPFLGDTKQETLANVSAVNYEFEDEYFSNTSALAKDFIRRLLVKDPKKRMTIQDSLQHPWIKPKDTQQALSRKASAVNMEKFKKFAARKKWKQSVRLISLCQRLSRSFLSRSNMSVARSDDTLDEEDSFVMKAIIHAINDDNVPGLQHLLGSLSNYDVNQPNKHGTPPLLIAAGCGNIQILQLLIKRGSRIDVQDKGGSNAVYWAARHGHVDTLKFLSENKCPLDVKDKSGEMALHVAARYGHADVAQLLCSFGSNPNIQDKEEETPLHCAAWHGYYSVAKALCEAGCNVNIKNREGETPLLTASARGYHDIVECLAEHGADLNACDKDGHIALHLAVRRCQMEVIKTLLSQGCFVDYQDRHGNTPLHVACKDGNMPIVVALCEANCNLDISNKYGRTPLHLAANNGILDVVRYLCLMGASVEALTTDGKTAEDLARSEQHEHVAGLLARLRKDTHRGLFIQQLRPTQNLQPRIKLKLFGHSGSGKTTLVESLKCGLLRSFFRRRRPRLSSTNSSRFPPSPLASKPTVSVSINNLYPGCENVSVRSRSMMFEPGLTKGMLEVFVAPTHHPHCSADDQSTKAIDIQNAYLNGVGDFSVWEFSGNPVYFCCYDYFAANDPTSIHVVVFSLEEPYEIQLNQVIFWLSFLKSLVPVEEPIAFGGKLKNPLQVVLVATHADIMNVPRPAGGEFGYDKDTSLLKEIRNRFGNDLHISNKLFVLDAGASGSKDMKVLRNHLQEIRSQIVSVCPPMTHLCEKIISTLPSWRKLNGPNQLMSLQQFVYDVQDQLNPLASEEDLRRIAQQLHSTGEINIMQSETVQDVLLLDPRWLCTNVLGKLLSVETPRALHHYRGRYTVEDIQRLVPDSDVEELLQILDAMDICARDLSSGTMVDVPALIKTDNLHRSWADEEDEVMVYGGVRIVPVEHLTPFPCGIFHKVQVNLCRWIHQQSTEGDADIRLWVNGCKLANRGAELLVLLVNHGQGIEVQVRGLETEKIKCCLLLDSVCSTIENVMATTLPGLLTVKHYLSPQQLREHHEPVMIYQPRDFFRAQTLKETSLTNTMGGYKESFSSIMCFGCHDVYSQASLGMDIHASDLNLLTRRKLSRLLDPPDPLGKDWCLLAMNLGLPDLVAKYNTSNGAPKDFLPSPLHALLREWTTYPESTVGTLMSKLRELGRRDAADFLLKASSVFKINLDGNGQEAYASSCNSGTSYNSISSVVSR
Sequence of MAP/microtubule affinity-regulating kinase 3 (Homo sapiens) (P27448 whole entry, looked up): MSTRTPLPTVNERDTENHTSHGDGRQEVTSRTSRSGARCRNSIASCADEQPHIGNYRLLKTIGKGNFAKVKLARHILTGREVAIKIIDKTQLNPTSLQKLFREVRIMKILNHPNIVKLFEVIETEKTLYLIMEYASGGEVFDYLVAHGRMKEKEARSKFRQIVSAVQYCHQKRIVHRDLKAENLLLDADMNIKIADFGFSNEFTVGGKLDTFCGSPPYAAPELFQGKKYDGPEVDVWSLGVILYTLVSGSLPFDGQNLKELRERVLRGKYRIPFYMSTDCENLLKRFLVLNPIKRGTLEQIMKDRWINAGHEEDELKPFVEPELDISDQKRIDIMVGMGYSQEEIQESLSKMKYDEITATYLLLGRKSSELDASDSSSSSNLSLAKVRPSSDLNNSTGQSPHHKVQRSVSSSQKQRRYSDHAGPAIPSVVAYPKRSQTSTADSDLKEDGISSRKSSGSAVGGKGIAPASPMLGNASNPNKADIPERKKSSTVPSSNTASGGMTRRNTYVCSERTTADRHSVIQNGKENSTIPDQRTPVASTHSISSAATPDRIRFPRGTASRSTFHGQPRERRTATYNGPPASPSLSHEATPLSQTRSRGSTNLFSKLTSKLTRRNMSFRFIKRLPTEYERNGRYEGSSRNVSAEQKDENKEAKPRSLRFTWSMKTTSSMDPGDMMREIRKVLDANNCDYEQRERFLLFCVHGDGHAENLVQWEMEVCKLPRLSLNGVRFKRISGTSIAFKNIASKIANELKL
Sequence of MAP kinase-activated protein kinase 3 (Homo sapiens) (Q16644 whole entry, looked up): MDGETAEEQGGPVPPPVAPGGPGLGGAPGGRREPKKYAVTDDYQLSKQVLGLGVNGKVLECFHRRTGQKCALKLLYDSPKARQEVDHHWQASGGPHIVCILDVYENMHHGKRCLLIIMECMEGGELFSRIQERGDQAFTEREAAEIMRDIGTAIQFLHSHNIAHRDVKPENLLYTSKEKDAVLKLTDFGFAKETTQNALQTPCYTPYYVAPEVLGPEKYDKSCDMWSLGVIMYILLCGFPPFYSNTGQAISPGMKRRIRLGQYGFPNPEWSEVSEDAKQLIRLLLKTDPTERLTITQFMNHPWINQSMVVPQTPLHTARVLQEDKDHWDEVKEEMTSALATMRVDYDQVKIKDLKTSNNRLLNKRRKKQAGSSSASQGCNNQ

Compound | inhibition [1] | inhibition [2] | inhibition [3] | inhibition [4] | inhibition [5] | inhibition [6] | inhibition [7] | inhibition [8] | inhibition [9] | inhibition [10] | inhibition [11] | inhibition [12] | inhibition [13] | inhibition [14] | inhibition [15] | inhibition [16] | inhibition [17] | inhibition [18] | inhibition [19] | inhibition [20]
COc1cc(C)c(NC(=O)CN(C)C)cc1Nc1nc(Nc2cccc(F)c2C(N)=O)c2cc[nH]c2n1 | 8.59% | 4.57% | 14.2% | 9.62% | 40% | -4.03% | -1.09% | 40.2% | 76.2% | 1.58% | 35% | 1.99% | 0.89% | 0.73% | 3.1% | 3.56% | -0.37% | 1.38% | -0.27% | 
O=C1NC(=O)C(N2CCc3ccccc32)=C1c1ccc(Cl)cc1 | 2.12% | 4.21% | 5.17% | 0.68% | 0.58% | 9.38% | 12.7% | 8.35% | 8.52% | 11.1% | 13.8% | 1.5% | 4.64% | 5.01% | 10.4% | 10.3% | 3.93% | 5.85% | 5.98% | 1.94%
COc1cc2c(cc1Nc1nc(N3CCc4ccccc43)c3cc[nH]c3n1)N(C(=O)CN(C)C)CC2 | 4.08% | 3.43% | 2.99% | 2.17% | 3.69% | 0.15% | 3.74% | 1.34% | 7.08% | 2.95% | 5.32% | -0.1% | 1.24% | 1.57% | 1.99% | 0.18% | 1.84% | 3.15% | 4.35% | -1.1%
Cc1ccc(C(=O)NC2CCCCC2)cc1-c1ccc(C(=O)NCC2CC2)cc1 | 4.57% | 4.88% | 2.35% | 3.22% | 3.67% | 6.06% | 5.14% | 1.33% | 1.29% | 3.76% | 5.32% | 3.45% | 0.37% | 0.95% | 1.78% | 4.53% | 1.97% | 0.65% | 3.7% | 
CC(C)=Cc1cccc2c1/C(=N/Nc1ccc(S(N)(=O)=O)cc1)C(=O)N2 | 6.48% | 2.83% | 11.3% | -1.55% | -0.74% | 6.35% | 10.3% | 5.36% | 9.14% | 9.26% | 10.2% | 0.25% | 3.53% | 3.71% | 7.64% | 7.15% | 2.11% | 24.8% | 2.08% | 
O=C1Nc2ccc(C(=O)c3ccco3)cc2C1=Cc1cc(Cl)c(O)c(Cl)c1 | 8% | 3.46% | 11.4% | 0.35% | 0.09% | 1.54% | 5.95% | 2.67% | 12.5% | -0.53% |  | 1% | 1.24% | 0.24% | 3.31% | 2.14% | 3.54% | 14.2% | 4.74% | 6.57%
CCn1c(-c2nonc2N)nc2c(N3CCCC3)nccc21 | -3.88% | -2.38% | -0.97% | -0.74% | -0.33% | 2.68% | 0.57% | -2.44% | -2.51% | 0.86% | 0.8% | -6.15% | -1.28% | -1.63% | -0.94% | -1.73% | 0.71% | 2.75% | 1.92% | 4.26%
COC(=O)Nc1nc2cc(Oc3ccc(NC(=O)Nc4cccc(C(=O)O)c4)cc3)ccc2[nH]1 | 3.09% | 1.92% | 1.91% | -1.16% | -2.08% | -3.62% | -0.43% | 0.25% | 6.26% | 1.22% | 0.01% | -6.21% | 0.64% | 0.43% | 0.86% | -0.42% | 0.32% | 3.08% | 1.09% | 
CC1=C(C(=O)Nc2ccc3[nH]ncc3c2)C(c2ccc(Cl)c(Cl)c2)CC(=O)N1 (stereo unspecified) | 2.88% | 2.72% | 3.98% | 1.22% | 2.09% | -1.3% | -0.85% | 1.4% | 4.28% | -2.03% | -1.58% |  | 0.89% | -0.26% | 2.5% | 1.83% | 0.33% | 5.92% | 2.97% | 0.32%
CS(=O)(=O)CCNCc1nc(-c2ccc3ncnc(Nc4ccc(F)c(Cl)c4)c3c2)cs1 | 3.45% | 1.76% | 3.83% | -0.31% | 0.31% | 2.71% | 3.9% | -0.4% | 1.15% | 4.88% | 6.48% | 0.59% | 1.59% | 0.26% | 2.16% | 1.58% | 1.43% | 1.33% | 1.69% | 
Cc1cccc(-c2n[nH]cc2-c2ccc3ncccc3n2)n1 | -0.05% | 0.08% | 2.08% | 1.14% | 2.81% | 2.24% | 1.66% | -0.67% | -0.16% | 0.65% | 0.85% |  | 0.61% | -0.07% | 0.58% | 2.89% | 1% | 1.95% | -0.37% | -5.57%
NS(=O)(=O)c1cccc(-c2ccc3c(NC(=O)C4CC4)n[nH]c3c2)c1 | -3.57% | -2.03% | -1.61% | -0.79% | -1.58% | 3.4% | 2.13% | -2.9% | -2.43% | 1.4% | 3.03% | 0.34% | -1.6% | -1.12% | 2.07% | 2.74% | 0.18% | 4.41% | 2.87% | 
CS(=O)(=O)Nc1ccc(N/C=C2\C(=O)Nc3ccccc32)cc1 | -2.22% | -2.44% | 4.73% | -0.09% | -1.35% | -0.22% | 5.75% | -1.67% | 10.4% | -1.81% | -2.55% | -2.55% | -1.85% | -1.69% | -2.11% | -2.88% | 3.85% | 23.8% | 0.83% | -4.45%
Nc1ncnc2occ(-c3ccc(NC(=O)Nc4cc(C(F)(F)F)cc(C(F)(F)F)c4)cc3)c12 | 2.09% | 2.95% | 1.63% | 0.17% | 3.99% | 1.83% | 5.4% | 1.45% | 2.14% | 1.57% | 3.18% | 0.95% | 0.92% | 0.1% | 2.58% | 4.92% | 0.83% | -0.19% | 3.3% | 1.34%
